# Experimental data as given in PMC8384837, “Expanding the binding specificity for RNA recognition by a PUF domain”.
# Assays:
# Assay in all cases: yeast three-hybrid, YBZ-1, SC-Leu-His + 0.5 mM 3-AT, 4 days
# Conditions in all cases: tags: N-Gal4 AD-HA kept; label: inside an RPR1-promoter hybrid RNA with tandem MS2 sites; ssRNA
# PUM1 PUF domain R8-NWG = PUM1 PUF domain R8-NWG (Homo sapiens, UniProt Q14671 828-1176, Y1123W;Q1126G)
# Outline: (§1)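 Pumilio-1 PUF domain libraries, randomized (NNK) at the three base-contacting residues of each repeat, were co-expressed with matching RNA elements from a centromeric plasmid in strain YBZ-1 (LexA–MS2 coat fusion, HIS3 reporter). Transformants were plated on SC-Leu (input) and SC-Leu-His + 0.5 mM 3-AT (selection) for four days, and repeat regions were PCR-amplified and Illumina-sequenced. The interaction score is the log2 change in variant frequency from input to selection, with pseudocount 1 where absent.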
# PUM1 PUF domain R3-VHP = PUM1 PUF domain R3-VHP (Homo sapiens, UniProt Q14671 828-1176, C935V;R936H;Q939P)
# Outline: as §1
# PUM1 PUF domain R8-RYM = PUM1 PUF domain R8-RYM (Homo sapiens, UniProt Q14671 828-1176, N1122R;Q1126M)
# Outline: as §1
# PUM1 PUF domain R7-RHP = PUM1 PUF domain R7-RHP (Homo sapiens, UniProt Q14671 828-1176, S1079R;N1080H;E1083P)
# Outline: as §1
# PUM1 PUF domain R7-EPS = PUM1 PUF domain R7-EPS (Homo sapiens, UniProt Q14671 828-1176, S1079E;N1080P;E1083S)
# Outline: as §1
# PUM1 PUF domain R6-AYE = target: T1, PUM1 PUF domain R6-AYE (Homo sapiens, UniProt Q14671 828-1176, N1043A;Q1047E)
# T1 sequence: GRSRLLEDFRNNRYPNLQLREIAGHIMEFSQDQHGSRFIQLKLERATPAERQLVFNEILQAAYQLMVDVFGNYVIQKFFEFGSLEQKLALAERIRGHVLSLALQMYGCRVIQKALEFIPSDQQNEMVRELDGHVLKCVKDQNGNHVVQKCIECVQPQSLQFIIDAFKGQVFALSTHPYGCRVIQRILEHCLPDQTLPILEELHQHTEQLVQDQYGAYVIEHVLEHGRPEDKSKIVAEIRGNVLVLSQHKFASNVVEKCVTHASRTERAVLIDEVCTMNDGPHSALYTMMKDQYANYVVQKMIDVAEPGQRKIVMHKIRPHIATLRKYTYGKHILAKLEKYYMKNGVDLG
# Outline: as §1
# PUM1 PUF domain R7-TVR = PUM1 PUF domain R7-TVR (Homo sapiens, UniProt Q14671 828-1176, S1079T;N1080V;E1083R)
# Outline: as §1
sequence,measurement,setting,value
GGCUAGAACUAGUGGAUCCCCCGGCGCCCGGCGGCUCGAGCCCGGGUAAGUGUAAAUAGUCUGCAUGCCGCCGGGCGCCAUGCCUGCAGGUCGACUCUAGAAAACAUG,binding signal,PUM1 PUF domain R8-NWG,3.93 log2 enrichment (interaction score)
same,binding signal,PUM1 PUF domain R3-VHP,3.02 log2 enrichment (interaction score)
GGCUAGAACUAGUGGAUCCCCCGGCGCCCGGCGGCUCGAGCCCGGGUAAGCGUAAAUAGUCUGCAUGCCGCCGGGCGCCAUGCCUGCAGGUCGACUCUAGAAAACAUG,binding signal,PUM1 PUF domain R8-RYM,4.93 log2 enrichment (interaction score)
GGCUAGAACUAGUGGAUCCCCCGGCGCCCGGCGGCUCGAGCCCGGGUAAGUCUAAAUAGUCUGCAUGCCGCCGGGCGCCAUGCCUGCAGGUCGACUCUAGAAAACAUG,binding signal,PUM1 PUF domain R7-RHP,4.29 log2 enrichment (interaction score)
same,binding signal,PUM1 PUF domain R7-EPS,1.4 log2 enrichment (interaction score)
GGCUAGAACUAGUGGAUCCCCCGGCGCCCGGCGGCUCGAGCCCGGGUAAGUGAAAAUAGUCUGCAUGCCGCCGGGCGCCAUGCCUGCAGGUCGACUCUAGAAAACAUG,binding signal,PUM1 PUF domain R6-AYE,6.06 log2 enrichment (interaction score)
GGCUAGAACUAGUGGAUCCCCCGGCGCCCGGCGGCUCGAGCCCGGGUAAGUGGAAAUAGUCUGCAUGCCGCCGGGCGCCAUGCCUGCAGGUCGACUCUAGAAAACAUG,binding signal,PUM1 PUF domain R6-AYE,3.94 log2 enrichment (interaction score)
GGCUAGAACUAGUGGAUCCCCCGGCGCCCGGCGGCUCGAGCCCGGGUAAGUUUAAAUAGUCUGCAUGCCGCCGGGCGCCAUGCCUGCAGGUCGACUCUAGAAAACAUG,binding signal,PUM1 PUF domain R7-EPS,5.7 log2 enrichment (interaction score)
same,binding signal,PUM1 PUF domain R7-TVR,4.91 log2 enrichment (interaction score)
